We go through 20 molecules from PubChem BioAssay (Tox21).

Experiment [1] can be described thus: qHTS assay to identify small molecule antagonists of the thyroid receptor (TR) signaling pathway - cell viability counter screen (AID 743064). Note: nearly all actives have a fitted effect of over 50% in size. Note: potency is the fitted concentration of half-maximal effect. The gist of the method: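 GH3.TRE-Luc rat pituitary cells carrying a TRE-luciferase reporter were treated with compound plus 1 nM T3 (final) for 23.5 h at 37 °C. Viability was then read in the same wells by CellTiter-Fluor fluorescence after a further 30 min.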
In general terms: qHTS replaces the single test concentration by a dilution series.

Experiment [2] can be described thus: qHTS assay to identify small molecule antagonists of the thyroid receptor (TR) signaling pathway (AID 743065). Note: nearly all actives have a fitted effect of over 55% in size. Note: potency is the fitted concentration of half-maximal effect. The method, boiled down: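 GH3.TRE-Luc rat pituitary cells carrying two TR response elements driving luciferase were plated for 4 h, given compound plus 1 nM T3 (final), and incubated 23.5 h at 37 C. ONE-Glo luminescence measured reporter inhibition; CellTiter-Fluor fluorescence tracked cytotoxicity.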

Experiment [3] has as its system thyroid hormone receptor (rat, GH3 cells). In words: qHTS assay to identify small molecule agonists of the thyroid receptor (TR) signaling pathway (AID 743066; calls by dose curve).
For experiment [4], the target named is Estrogen receptor (Homo sapiens) (UniProt P03372). In words: qHTS assay to identify small molecule antagonists of the estrogen receptor alpha (ER-alpha) signaling pathway (AID 743069; active = well fitted curve in the direction sought with a large enough effect in the signal ratio in the repeat runs, not every such curve was filed as active; the % refers to the signal ratio). The method, boiled down:
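A 17beta-estradiol challenge was applied right after compound transfer to ER-alpha-UAS-bla HEK293 cells previously kept in charcoal-stripped serum. Plates stood 18 hr at 37C and 5% CO2; fluorescence was read following 2 hr FRET substrate loading at room temperature.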

The nature of experiment [5]: qHTS assay to identify small molecule antagonists of the estrogen receptor alpha (ER-alpha) signaling pathway - cell viability counter screen (AID 743074; calls by dose curve;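 note: HEK293 cells carrying ER-alpha-UAS-bla reporter stimulated with 17beta-estradiol; nearly all actives have a fitted effect of over 45% in size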).
Experiment [6] deals with Estrogen receptor (Homo sapiens) (UniProt P03372). In words: qHTS assay to identify small molecule agonists of the estrogen receptor alpha (ER-alpha) signaling pathway (AID 743075; calls by dose curve;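 note: HEK293 GripTite cells with ER-alpha and UAS-driven beta-lactamase reporter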).
Sequence of Estrogen receptor (Homo sapiens) (P03372 whole entry, looked up): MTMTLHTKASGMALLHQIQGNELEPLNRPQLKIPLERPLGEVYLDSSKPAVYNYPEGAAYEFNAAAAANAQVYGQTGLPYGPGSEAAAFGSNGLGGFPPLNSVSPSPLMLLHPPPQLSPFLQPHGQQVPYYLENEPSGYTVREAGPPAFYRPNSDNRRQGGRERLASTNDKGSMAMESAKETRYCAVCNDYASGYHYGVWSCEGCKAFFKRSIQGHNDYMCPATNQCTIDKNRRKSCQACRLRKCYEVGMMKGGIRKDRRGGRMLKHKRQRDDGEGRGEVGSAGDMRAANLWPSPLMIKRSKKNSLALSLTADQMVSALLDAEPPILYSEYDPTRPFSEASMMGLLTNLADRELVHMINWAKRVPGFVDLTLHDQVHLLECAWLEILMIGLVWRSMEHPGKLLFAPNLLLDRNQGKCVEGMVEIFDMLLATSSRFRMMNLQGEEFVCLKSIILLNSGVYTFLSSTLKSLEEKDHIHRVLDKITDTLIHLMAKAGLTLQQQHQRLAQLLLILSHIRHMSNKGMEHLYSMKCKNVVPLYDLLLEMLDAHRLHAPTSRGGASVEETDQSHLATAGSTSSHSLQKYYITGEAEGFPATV
The target is the same in experiment [7]. In words: qHTS assay to identify small molecule agonists of the estrogen receptor alpha (ER-alpha) signaling pathway using the BG1 cell line (AID 743079). Note: nearly all actives have a fitted effect of over 20% in size. The settings on record: BG1Luc4E2 cells, ERE-luciferase agonist, 22 h; activation: at 70.3 µM (top of the series).
Experiment [8] is described as follows: qHTS assay to identify small molecule antagonists of the estrogen receptor alpha (ER-alpha) signaling pathway using the BG1 cell line (AID 743080; calls by dose curve;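 note: BG1 cells stimulated with 17beta-estradiol alongside compound; nearly all actives have a fitted effect of over 25% in size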). The method, boiled down:
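Seeding, 24 h rest, compound transfer from DMSO, 17beta-estradiol addition, 21.5 h incubation, CellTiter-Fluor (30 min, 37 C), then ONE-Glo (30 min, room temperature): this sequence was run on BG1-Luc-4E2 reporter cells.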

Experiment [9] in a line: qHTS assay to identify small molecule antagonists of the estrogen receptor alpha (ER-alpha) signaling pathway using the BG1 cell line - cell viability counter screen (AID 743081).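 Note: compound given together with 17beta-estradiol as the ER stimulus; nearly all actives have a fitted effect of over 45% in size.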
The target of a further experiment is Aromatase (Homo sapiens) (UniProt P11511). The experiment is described as follows: qHTS assay to identify aromatase inhibitors (AID 743083). Note: nearly all actives have a fitted effect of over 55% in size.
Sequence of Aromatase (Homo sapiens) (P11511 whole entry, looked up): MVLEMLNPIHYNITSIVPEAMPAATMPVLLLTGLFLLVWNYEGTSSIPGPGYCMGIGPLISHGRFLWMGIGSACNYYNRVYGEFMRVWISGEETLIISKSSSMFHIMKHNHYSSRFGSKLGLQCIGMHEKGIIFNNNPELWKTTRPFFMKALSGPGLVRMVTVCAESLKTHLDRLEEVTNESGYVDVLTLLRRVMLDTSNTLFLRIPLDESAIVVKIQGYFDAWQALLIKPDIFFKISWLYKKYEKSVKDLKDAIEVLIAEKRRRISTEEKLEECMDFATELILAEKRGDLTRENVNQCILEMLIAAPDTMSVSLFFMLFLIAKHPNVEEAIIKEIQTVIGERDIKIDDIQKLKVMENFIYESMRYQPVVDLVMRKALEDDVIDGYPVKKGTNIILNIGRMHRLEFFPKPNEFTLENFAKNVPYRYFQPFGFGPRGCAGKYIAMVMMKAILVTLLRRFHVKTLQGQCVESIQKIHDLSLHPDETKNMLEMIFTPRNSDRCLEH

Inconclusive results are not listed. Activity calls are given as the source filed them. Unless noted, calls come from the whole dose curve; as a rule, active = well fitted curve in the direction sought with a large enough effect in the repeat runs; inconclusive = weak or mixed curves; inactive = no such curve, though single readings can be large; an effect the other way counts as inactive or inconclusive. Positions of bridges follow the written chain, without caps; N, C: chain ends. Non-standard residues stand in square brackets, D forms with d. Residues, ends and D or L forms follow the SMILES beside them. *: point of attachment. pGlu = O=C1CC[C@@H](C(=O)O)N1; X2 = CC[C@H](C)CCCCC(=O)*; Thz = O=C(O)[C@@H]1CSCN1; Dab = NCC[C@H](N)C(=O)O

On to `COCC1=C(C(=O)OC(C)OC(=O)OC(C)C)N2C(=O)[C@@H](NC(=O)/C(=N\OC)c3csc(N)n3)[C@H]2SC1` (some centres not stated), for which the Potency entry in experiment [1], in experiment [2], in experiment [3], in experiment [4], in [5] and in [6] was “inactive” each time. The Potency entry (in [7]; in experiment [8]; in experiment [9]; in the experiment with Aromatase (Homo sapiens)) was “inactive” in each case.
Turning to `CCCCCCCCCCCCOCCCN`, the Potency entry in [1], in experiment [2], in experiment [3], in experiment [4], in experiment [5] and in experiment [6] was “inactive” throughout. Moreover, the Potency entry (in [7]; in experiment [8]; in experiment [9]; in the experiment with Aromatase (Homo sapiens)) was “inactive” in each case.
On to `CC1(O)CCC(C(C)(C)O)CC1` (configuration not stated), for which the Potency entry in experiment [1], in [2], in experiment [3], in [4], in experiment [5] and in experiment [6] was “inactive” throughout. Also, the Potency result (in experiment [7]; in experiment [8]; in experiment [9]; in the experiment with Aromatase (Homo sapiens)) was “inactive” each time.
In the case of `Cn1nnnc1SCC1=C(C(=O)O)N2C(=O)[C@@H](NC(=O)[C@H](O)c3ccccc3)[C@H]2SC1`, the Potency entry in experiment [1], in experiment [2], in [3], in [4], in [5] and in experiment [6] was “inactive” throughout. Moreover, the Potency result (in experiment [7]; in experiment [8]; in experiment [9]; with Aromatase (Homo sapiens)) was “inactive” throughout.
As to `O=P(O)(O)OC[C@H](O)CO`, the Potency entry in [1], in experiment [2], in experiment [3], in [4], in experiment [5] and in experiment [6] was “inactive” each time. Also, the Potency result (in [7]; in [8]; in experiment [9]; in the experiment with Aromatase (Homo sapiens)) was “inactive” each time.
As for `O=C(O)c1cccc(/C=C2/C[C@@H]3[C@@H](/C=C/[C@@H](O)C4CCCCC4)[C@H](O)C[C@@H]3O2)c1`, the Potency entry in [1], in experiment [2], in experiment [3], in experiment [4], in experiment [5] and in experiment [6] was “inactive” in each case. Besides, the Potency result (in [7]; in experiment [8]; in [9]; with Aromatase (Homo sapiens)) was “inactive” in each case.
In the case of `O=C(O)CO.[NH2-].[NH2-].[Pt+2]`, the Potency result in experiment [1], in experiment [2], in [3], in [4], in experiment [5] and in experiment [6] was “inactive” each time. In addition, the Potency result (in [7]; in [8]; in [9]; in the experiment with Aromatase (Homo sapiens)) was “inactive” in each case.
Turning to `O=C1NCCN1c1ncc([N+](=O)[O-])s1`, the Potency entry in experiment [1], in experiment [2], in [3], in [4], in experiment [5] and in [6] was “inactive” in each case. The Potency result (in experiment [7]; in [8]; in experiment [9]; with Aromatase (Homo sapiens)) was “inactive” each time.
Consider `CO/N=C(\C(=O)N[C@@H]1C(=O)N2C(C(=O)O)=C(CSC(=O)c3ccco3)CS[C@H]12)c1csc(N)n1`, for which the Potency entry in [1], in [2], in experiment [3], in [4], in experiment [5] and in [6] was “inactive” throughout. Besides, the Potency entry (in [7]; in experiment [8]; in [9]; with Aromatase (Homo sapiens)) was “inactive” throughout.
On to `O=C1CC[C@@H](C(=O)N2CSC[C@H]2C(=O)O)N1` ([pGlu]-[Thz]-OH), for which the Potency result in experiment [1], in experiment [2], in experiment [3], in [4], in [5] and in experiment [6] was “inactive” each time. Further, the Potency entry (in experiment [7]; in experiment [8]; in [9]; with Aromatase (Homo sapiens)) was “inactive” throughout.
As for `CCOC(=O)[C@H](CS)NCCN[C@@H](CS)C(=O)OCC`, the Potency result in [1], in experiment [2], in [3], in experiment [4], in experiment [5] and in experiment [6] was “inactive” each time. Moreover, the Potency result (in [7]; in experiment [8]; in experiment [9]; in the experiment with Aromatase (Homo sapiens)) was “inactive” throughout.
With `O=P(O)(O)OC(CO)CO`, the Potency result in experiment [1], in experiment [2], in experiment [3], in experiment [4], in [5] and in experiment [6] was “inactive” each time. Also, the Potency entry (in experiment [7]; in experiment [8]; in experiment [9]; with Aromatase (Homo sapiens)) was “inactive” each time.
For the molecule `COc1ccc2c(c1)N(C[C@H](C)CN(C)C)c1ccccc1S2`, the Potency is 4.52 µM (active) in experiment [1] and 10.1 µM (active) in [2]. Further, the Potency result in experiment [3], in experiment [4], in [5], in [6], in [7] and in [8] was “inactive” each time. Besides, the Potency result in experiment [9] is “inactive”.
As for `CC[C@H](C)CCCCC(=O)N[C@@H](CCN)C(=O)N[C@H](C(=O)N[C@@H](CCN)C(=O)N[C@H]1CCNC(=O)[C@H]([C@@H](C)O)NC(=O)[C@H](CCN)NC(=O)[C@H](CCN)NC(=O)[C@H](CC(C)C)NC(=O)[C@@H](CC(C)C)NC(=O)[C@H](CCN)NC1=O)[C@@H](C)O` (X2-[Dab]T[Dab][Dab][Dab][dL]L[Dab][Dab]T; lactam 4-C), the Potency result in [1], in experiment [2], in [3], in experiment [4], in experiment [5] and in experiment [6] was “inactive” in each case. Moreover, the Potency entry (in experiment [7]; in experiment [8]; in [9]; in the experiment with Aromatase (Homo sapiens)) was “inactive” throughout.
With `COC(=O)CC[C@H](N)C(=O)O`, the Potency result in [1], in experiment [2], in experiment [3], in experiment [4], in experiment [5] and in [6] was “inactive” throughout. The Potency result (in experiment [7]; in experiment [8]; in experiment [9]; with Aromatase (Homo sapiens)) was “inactive” throughout.
As for `O=S(O)CNc1ccc(S(=O)(=O)c2ccc(NCS(=O)O)cc2)cc1`, the Potency result in experiment [1], in [2], in experiment [3], in experiment [4], in experiment [5] and in experiment [6] was “inactive” throughout. Also, the Potency entry (in [7]; in experiment [8]; in experiment [9]; with Aromatase (Homo sapiens)) was “inactive” each time.
Take `O=C(NCCNCC(O)COc1ccc(O)cc1)N1CCOCC1` (configuration not stated): the Potency entry in experiment [1], in [2], in experiment [3], in experiment [4], in experiment [5] and in experiment [6] was “inactive” in each case. The Potency result (in [7]; in experiment [8]; in experiment [9]; in the experiment with Aromatase (Homo sapiens)) was “inactive” in each case.
For the molecule `CC(C)(C)NCC(O)CSc1nc(-c2ccc(C(N)=O)s2)cs1` (configuration not stated), the Potency result in experiment [1], in experiment [2], in [3], in experiment [4], in [5] and in [6] was “inactive” each time. Also, the Potency result (in [7]; in experiment [8]; in experiment [9]; with Aromatase (Homo sapiens)) was “inactive” each time.
`CCN(CC)CCOC(=O)c1ccc(N)cc1Cl`: the Potency entry in experiment [1], in experiment [2], in experiment [3], in experiment [4], in experiment [5] and in experiment [6] was “inactive” in each case. The Potency entry (in [7]; in experiment [8]; with Aromatase (Homo sapiens)) was “inactive” throughout.
As for `COc1cc(C[C@@H]2NCCc3cc(O)c(O)cc32)cc(OC)c1OC`, the Potency result in experiment [1], in experiment [2], in experiment [3], in [4], in [5] and in experiment [6] was “inactive” in each case. Besides, the Potency entry (in [7]; in [8]; in the experiment with Aromatase (Homo sapiens)) was “inactive” each time.
